Measured values from the supplement of paper PMC6555819.

What was measured:
Experiment in all cases: PBM binding z-score (relative to random genomic background probes); higher = stronger binding; sequences stand for … in GC…GCGATTGACAGCGTAGAATGAAGG
[1] = tested on: FXR:RXRa (NR concentration 270 nM, RXRa partner concentration 90 nM)
Procedure, shortened: (§1)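 Antibodies against each partner of ligand-free nuclear receptor dimers (one per run) detected binding on custom Agilent 4×180K protein-binding microarrays after 1 h incubation. The double-stranded probes had 34-nt variable regions carrying direct-repeat seeds, single-nucleotide variants, half-site ablations and random human genomic background sequences. Binding z-scores, from regression-normalized fluorescence, use the random background probes as reference.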

[2] = tested on: LXRa:RXRa (NR concentration 270 nM, RXRa partner concentration 90 nM)
Procedure, shortened: as §1

[3] = tested on: LXRa homodimer (NR concentration 270 nM)
Procedure, shortened: as §1

[4] = tested on: LXRb:RXRa (NR concentration 270 nM, RXRa partner concentration 90 nM)
Procedure, shortened: as §1

[5] = tested on: LXRb homodimer (NR concentration 270 nM)
Procedure, shortened: as §1

[6] = tested on: PPARa:RXRa (NR concentration 270 nM, RXRa partner concentration 90 nM)
Procedure, shortened: as §1

[7] = tested on: PPARg:RXRa (NR concentration 180 nM, RXRa partner concentration 90 nM)
Procedure, shortened: as §1

[8] = tested on: PPARg:RXRa 270nM:90nM, anti-RXR (NR concentration 270 nM, RXRa partner concentration 90 nM)
Procedure, shortened: as §1

[9] = tested on: PPARg:RXRa 30nM:10nM, anti-RXR (NR concentration 30 nM, RXRa partner concentration 10 nM)
Procedure, shortened: as §1

[10] = tested on: PPARg:RXRa 90nM:30nM, anti-RXR (NR concentration 90 nM, RXRa partner concentration 30 nM)
Procedure, shortened: as §1

[11] = tested on: PPARg:RXRa DBDmut IVT, anti-RXR (DBD mutation: RXRa K156A/R161A, NR concentration 270 nM, RXRa partner concentration 90 nM)
Procedure, shortened: as §1

[12] = tested on: PPARg:RXRa IVT, anti-PPARg (NR concentration 270 nM, RXRa partner concentration 90 nM)
Procedure, shortened: as §1

[13] = tested on: PPARg DBDmut:RXRa IVT, anti-PPARg (DBD mutation: PPARg1 K132A/R137A, NR concentration 270 nM, RXRa partner concentration 90 nM)
Procedure, shortened: as §1

[14] = tested on: PPARg DBDmut IVT, anti-PPARg (DBD mutation: PPARg1 K132A/R137A, NR concentration 270 nM)
Procedure, shortened: as §1

[15] = tested on: PPARg homodimer (NR concentration 180 nM)
Procedure, shortened: as §1

[16] = tested on: PXR:RXRa (NR concentration 270 nM, RXRa partner concentration 90 nM)
Procedure, shortened: as §1

[17] = tested on: PXR homodimer (NR concentration 270 nM)
Procedure, shortened: as §1

[18] = tested on: RARa:RXR (NR concentration 270 nM, RXRa partner concentration 90 nM)
Procedure, shortened: as §1

[19] = tested on: RARa homodimer (NR concentration 270 nM)
Procedure, shortened: as §1

[20] = tested on: RARb:RXRa (NR concentration 270 nM, RXRa partner concentration 90 nM)
Procedure, shortened: as §1

| Sequence | PBM binding z-score [1] | PBM binding z-score [2] | PBM binding z-score [3] | PBM binding z-score [4] | PBM binding z-score [5] | PBM binding z-score [6] | PBM binding z-score [7] | PBM binding z-score [8] | PBM binding z-score [9] | PBM binding z-score [10] | PBM binding z-score [11] | PBM binding z-score [12] | PBM binding z-score [13] | PBM binding z-score [14] | PBM binding z-score [15] | PBM binding z-score [16] | PBM binding z-score [17] | PBM binding z-score [18] | PBM binding z-score [19] | PBM binding z-score [20] |
| --- | --- | --- | --- | --- | --- | --- | --- | --- | --- | --- | --- | --- | --- | --- | --- | --- | --- | --- | --- | --- |
| CTACCAAGGTGAACAAGGTCGTTTATTACTATTC | 1.5 | 1.78 | 0.765 | 2.61 | -0.00441 | 2.46 | 1.06 | 1.2 | 0.0871 | 0.818 | 2.67 | 2.5 | 0.494 | 0.322 | 1.29 | 3.07 | 2.38 | 2.12 | 0.698 | 2.26 |
| GCTCGGAGTACAAGGTCAGAGCTTTGTCCGTAGA | 1.17 | 1.6 | 0.0814 | 1 | -0.761 | 2.17 | 0.501 | 1.48 | -0.171 | 0.497 | 0.542 | 0.648 | -1.36 | -1.01 | 1.73 | 1.67 | -0.101 | 2.14 | -0.729 | 3.07 |
| TCTAGCAGGCCAGACGGTCACTCAAGAGGTACGG | -0.139 | -0.465 | -0.491 | -0.378 | -0.934 | 0.21 | 0.662 | 1.52 | 1.72 | 1.67 | 0.883 | 0.0624 | -0.226 | -0.934 | -0.417 | -0.727 | -0.716 | -0.457 | -0.452 | 1.04 |
| ACTAGCAGGCCAAGTTCGGGTCACTCAAACAAAG | 1.11 | 1.28 | 0.378 | 1.79 | -0.339 | 2.45 | 0.431 | 0.794 | -0.79 | 0.197 | 0.756 | 1.07 | -0.452 | -1 | 1.34 | 2.55 | 0.53 | 3.19 | -0.287 | 2.33 |
| TCTGCTAGGTCAGTTCGTCAGCTAACGAGCTGCC | 0.654 | 0.387 | -0.691 | 0.0408 | 0.21 | 0.896 | 0.0243 | 1.38 | 1.37 | 1.51 | 2.26 | 2.31 | 1.01 | 0.64 | -0.455 | 0.229 | -1.06 | 0.273 | -1.33 | 3.01 |
| CTCTAAAGGTCGGTTGAGGTGAGTATACGGATAA | 2.41 | 2.21 | 0.211 | 1.61 | 0.152 | 2.87 | 0.622 | 1.44 | 0.122 | 0.958 | 0.506 | 1.04 | 0.0568 | 0.0389 | 1.04 | 3.48 | 0.187 | 2.31 | -0.146 | 3.31 |
| AGTCAAAGTTCAGGACGAGGTAACGAAAAGCACG | 4.17 | 3.54 | 0.921 | 1.92 | 0.307 | 3.39 | 4.87 | 5.02 | 2.18 | 4.04 | 0.0438 | 2.03 | 0.538 | 0.477 | 1.63 | 2.75 | 1.22 | 2.71 | 0.551 | 4.3 |
| GCTGCTAGGTCAACTGATAGTCAGCTAAAGCTCG | 4 | 2.78 | -0.18 | 1.91 | -0.159 | 3.77 | 2.91 | 3.17 | 0.765 | 2.41 | 4.86 | 4.12 | 0.166 | -1.36 | 0.644 | 1.05 | -0.294 | 2.13 | -0.287 | 4.09 |
| CCTATTAGCTGACCATAAGGGCAACCGAAGCTCG | 0.524 | 0.335 | 0.221 | 0.0745 | 0.36 | 0.273 | 0.333 | -0.0328 | -0.243 | -0.184 | 0.163 | 0.429 | -0.689 | 0.266 | 1.42 | 0.183 | 0.353 | 0.375 | 0.765 | 1.18 |
| TCTTGTAGATCAGCGGGTTAAGAAAGCTGGCCAA | 0.495 | 0.126 | -0.31 | 0.0907 | 0.392 | 0.933 | -0.329 | 1.16 | 2.52 | 1.99 | 1.84 | 0.55 | -0.631 | 0.232 | 0.0922 | 0.359 | -0.369 | 0.653 | -0.539 | 0.032 |
| TCATATAGGTAATACAGGTGAAATTCGGCATCTA | 1.05 | 1.37 | 0.75 | 1.17 | 0.147 | 1.96 | 1.65 | 2.53 | 3.85 | 3.09 | 3.87 | 2.95 | 1.39 | 1.39 | 1.02 | 0.776 | 0.431 | 1.2 | 1.76 | 0.602 |
| TCACCAAGGTGAAGGTCGTTGATCCCTCTGTAGA | 2.28 | 2.24 | -0.136 | 1.8 | -0.731 | 2.71 | 2.23 | 3.66 | 2.84 | 3.37 | 2.46 | 2.65 | 0.477 | 0.105 | -0.15 | 1.61 | 0.00737 | 1.94 | -1.46 | 2.27 |
| CCTGCTAGGTCAATGGACAGCTAAAGCAGCTCGC | 2.71 | 2.11 | -0.488 | 1.29 | -0.325 | 2.73 | 1.63 | 2.17 | 0.0027 | 1.05 | 3.92 | 3.11 | -0.347 | -0.89 | 0.928 | 0.497 | -0.327 | 1.2 | -0.377 | 3.75 |
